# This is part of a sample that, as a whole, favours compounds with a hit. Of some 83,000 tested, about 20% had one in any assay.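 Compound tested at a single concentration for 48 hours in 96-well plates; a percent growth value below 10 was scored as active.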 Values without a mark were called inactive. Active and inactive are the calls of the source.
# Test system: SF-295 CNS
# Experiment: NCI-60 one-dose screen, 48 h (100 = growth as untreated, 0 = no growth, -100 = all killed)
# Conditions: 10 µM
row,Compound,growth
1,Cc1ccc(C(=O)NCCCNc2nc(Nc3ccc(N4CCN(C)CC4)cc3)nc3ccsc23)cc1,44.8%
2,O=C(c1ccc(-n2c(=O)[nH]c3ccccc3c2=O)cc1)N1CCOCC1,102%
3,O=S(=O)(c1ccc(Cl)cc1)c1nc(-c2ccccc2)oc1S(=O)(=O)c1ccc(Cl)cc1,92.9%
4,Cc1ccc(C(C)C)cc1NC(=O)c1ccccc1N(C)C,83.8%
5,COc1ccc2[nH]c(O)c(N=NC(=O)COc3ccc(NC(=O)Nc4ccc(Cl)c(Cl)c4)cc3)c2c1,-45.5% (active)
6,COc1cccc(-c2nn(-c3ccccc3)cc2-c2ccnc(NCCCNC(=O)Nc3ccc(F)cc3)c2)c1,-40.5% (active)
7,CN1CCN(c2ccc(Nc3nc(NCCCNC(=O)c4ccc(F)cc4)c4sccc4n3)cc2)CC1,79.9%
8,CC1(C)CC[C@]2(C(=O)Nc3ccccc3)CC[C@]3(C)C(=CC[C@@H]4[C@@]5(C)CC[C@H](N)C(C)(C)[C@@H]5CC[C@]43C)[C@H]2C1,52.7%
9,C[C@H]1[C@H](C)CC[C@]2(COC(=O)CCC(=O)NCC#CCN3CCNCC3)CC[C@]3(C)C(=CC[C@@H]4[C@@]5(C)CCCNC(C)(C)[C@@H]5CC[C@]43C)[C@H]12,28.1%
10,O=C(Nc1ccncc1)c1ccc(-n2c(=O)[nH]c3ccccc3c2=O)cc1,95.6%
11,Cc1ccc(C(C)C)cc1NC(=O)c1ccccc1O,61.8%
12,CCCS(=O)(=O)c1oc(-c2ccc(F)cc2)nc1S(=O)(=O)c1ccc(F)cc1,78.2%
13,CN(C)c1cccc2c(S(=O)(=O)Nc3cccc(-c4csc(NC(=O)CCCCCN5CCN(c6cc7c(cc6F)C(=O)N(C6CCC(=O)NC6=O)C7=O)CC5)n4)c3)cccc12 (configuration not stated),91.8%
14,CC(=C(c1ccc(OCCN2CCCCC2)cc1)c1ccc(OCCN2CCCCC2)cc1)c1ccccc1,-57.2% (active)
15,CC[C@@]1(O)C(=O)OCc2c1cc1n(c2=O)Cc2c-1nc1cc(F)c(C)c3c1c2[C@@H](N)CC3,-0.789% (active)
16,O=C(Cn1cc(CSc2nnc3oc4ccccc4n23)nn1)Nc1cccc(Cl)c1,66.8%
17,C=C(C)[C@@H]1CC[C@]2(C(=O)OC)CC[C@]3(C)[C@H](CC[C@@H]4[C@@]5(C)CC[C@H](N)C(C)(C)[C@@H]5CC[C@]43C)[C@@H]12,-94.1% (active)
18,COc1ccc(-c2nc(S(=O)(=O)c3ccc(C)cc3)c(S(C)(=O)=O)o2)cc1,78.4%
19,CCN1CCN(c2ccc(NC(=O)Nc3ccc(-c4cc(C(=O)NC(C)C)c5ncccc5n4)cc3)cc2C(F)(F)F)CC1,-92.4% (active)

row,Compound,growth
1,C=C[C@H]1[C@H](O[C@@H]2OC(CO)[C@@H](O)[C@H](O)C2OC(=O)c2c(O)cc(O)cc2-c2cccc(O)c2)OC=C2C(=O)OCC[C@H]21 (some centres not stated),96.2%
2,COc1ccc(C(C)=C(c2ccc(OCCCN(C)C)cc2)c2ccc(OCCCN(C)C)cc2)cc1,-85.2% (active)
3,CC1(C)CC[C@]23CC[C@]4(C)[C@H](CC[C@@H]5[C@@]6(C)CC[C@H](N)C(C)(C)[C@@H]6CC[C@]54C)[C@H]2[C@H]1OC3=O,-94.5% (active)
4,CCN1CCN(c2ccc(NC(=O)Nc3ccc(-c4cc(C(=O)NC)c5ncccc5n4)cc3)cc2C(F)(F)F)CC1,-99% (active)
5,COc1ccc2[nH]c(O)c(N=NC(=O)c3cc(-c4ccc(C)cc4)nc4ccccc34)c2c1,108%
6,O=C(Cn1cc(CSc2nnc3oc4ccccc4n23)nn1)Nc1ccc(Br)cc1,43.7%
7,CN1CCN(c2ccc(Nc3nc(N4CCN(S(=O)(=O)c5ccc(F)cc5)CC4)c4sccc4n3)cc2)CC1,-88.5% (active)
8,COc1ccccc1NCc1ccc(CO)n1-c1ccc(C)cc1,100%
9,CC(=C(c1ccc(OCCCN(C)C)cc1)c1ccc(OCCCN(C)C)cc1)c1ccccc1,-92.8% (active)
10,CN1CCN(c2ccc(Nc3nc(NCCCNC(=O)c4ccccc4)c4sccc4n3)cc2)CC1,85.9%
11,CCCCCc1ccc(S(=O)(=O)N(C(C)=O)c2cc(-c3csc(N(C)C(C)=O)n3)ccc2N2CCN(C)CC2)cc1,-88.2% (active)
12,C=C1CC[C@H](C(=C)C)[C@H]2C=C(C)C(=O)C3=C(C(=O)[C@@](C)(O)C3)[C@H]12,-86.4% (active)
13,CC(=O)Nc1nc(-c2ccc(N3CCN(C)CC3)c(NS(=O)(=O)c3cccc4c(N(C)C)cccc34)c2)cs1,-58.7% (active)
14,CNC(=O)c1cccc(N2CCc3c2ccc(NC(=O)Nc2ccc(N4CCN(C)CC4)c(C(F)(F)F)c2)c3F)c1,-97.2% (active)
15,CN1CCN(c2ccc(Nc3nc(N4CCN(S(=O)(=O)c5ccc(Cl)cc5)CC4)c4sccc4n3)cc2)CC1,-78% (active)
16,CC1(C)CC[C@]2(C(=O)NCCCNCCCCNCCCN)CC[C@]3(C)C(=CC[C@@H]4[C@@]5(C)Cc6c([nH]c7ccccc67)C(C)(C)[C@@H]5CC[C@]43C)[C@H]2C1,98.5%
17,C=CC(=O)Nc1nc(-c2cccc(NS(=O)(=O)c3cccc4c(N(C)C)cccc34)c2)cs1,37.8%
18,COC1CC(Cn2cc(COc3ccc4ccc(=O)oc4c3)nn2)C(OCc2ccccc2)C(OCc2ccccc2)C1OCc1ccccc1 (configuration not stated),102%
